Laboratory results taken from PubChem BioAssay (NCI).
This is part of a sample that, as a whole, favours compounds with a hit. Of some 79,000 tested, about 15% had one in any assay. A number with no mark means an inactive call. Active and inactive are the calls of the source. No stated cut-off is given here; in the data, active means growth inhibition above about 70%; inactive means the rest. Where a SMILES comes first, the peptide text is derived from it. [ ]: non-standard residue; d: D form. The star is where a group is joined. ξ: configuration not given here. ξD = NC(CC(=O)O)C(=O)O; Boc = CC(C)(C)OC(=O)*; Aib = CC(C)(N)C(=O)O; OtBu = CC(C)(C)O*

Experiments:
[1] = NCI Yeast Anticancer Drug Screen. Data for the rad50 strain (AID 155);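 further: 0% = growth of vehicle-only cultures of the same strain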; settings: S. cerevisiae rad50 strain growth inhibition; at 50.0 µM; active compounds read high
How it was run: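 Cells are treated with compound, grown, and their growth is then scored against vehicle-only cultures of the same repair-deficient yeast strain.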

[2] = NCI Yeast Anticancer Drug Screen. Data for the mec2-1 strain (AID 157); settings: S. cerevisiae mec2-1 strain, at 50.0 µM, active compounds read high
How it was run: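 Readout is yeast growth inhibition, normalised to vehicle-treated controls, in the mec2-1 strain exposed to compound.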

[3] = NCI Yeast Anticancer Drug Screen. Data for the sgs1 mgt1 strain (AID 161);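 further: 0% = growth of cultures given vehicle only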; settings: S. cerevisiae sgs1 mgt1 strain, at 50.0 µM, active compounds read high
How it was run: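 Compounds are added to genetically altered yeast, and growth is compared with cultures given vehicle alone to give percent inhibition.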

[4] = NCI Yeast Anticancer Drug Screen. Data for the cln2 rad14 strain (AID 165);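 further: 0% = growth equal to vehicle treated cultures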; settings: S. cerevisiae cln2 rad14 strain, at 50.0 µM, active compounds read high
How it was run: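 Relative to vehicle controls, growth inhibition of compound-treated cln2 rad14 yeast was recorded.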

[5] = NCI Yeast Anticancer Drug Screen. Data for the bub3 strain (AID 167); settings: S. cerevisiae bub3 mutant strain, at 50.0 µM, active compounds read high
How it was run: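 Part of a panel of yeast mutants defective in DNA damage repair or cell cycle regulation. Each strain is grown with compound, and inhibition is calculated relative to solvent-treated cultures.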

[6] = NCI Yeast Anticancer Drug Screen. Data for the mlh1 rad18 strain (AID 175); settings: S. cerevisiae mlh1 rad18 strain growth inhibition; at 50.0 µM; active compounds read high
How it was run: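 Test agents were incubated with a yeast strain of defined genotype (DNA damage repair defect). Inhibition of growth was derived by comparison with vehicle-exposed cultures.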

CC(C)(N)COCOCC(C)(C)N
growth inhibition [1]: 6.8% | growth inhibition [2]: -5.35% | growth inhibition [3]: -1.15% | growth inhibition [4]: 2.4% | growth inhibition [5]: 5.8% | growth inhibition [6]: 0%

CC(=O)O[C@]12CCCCC1C1(O)C(O)CCCC[C@H]12 (stereo partly specified)
growth inhibition [1]: -41.8% | growth inhibition [2]: -62.2% | growth inhibition [3]: -65.5% | growth inhibition [4]: -4.95% | growth inhibition [5]: -20.6% | growth inhibition [6]: -31.8%

CC(C)c1cccc(C(C)(C)C)n1
growth inhibition [1]: 16.1% | growth inhibition [2]: 30.5% | growth inhibition [3]: -2.7% | growth inhibition [4]: -3.65% | growth inhibition [5]: 0.3% | growth inhibition [6]: 11.1%

N/N=C1/C(=O)N(c2ccc(S(N)(=O)=O)cc2)C(=O)C1C(=O)Nc1ccc(S(N)(=O)=O)cc1 (stereo unspecified)
growth inhibition [1]: -4% | growth inhibition [2]: 15.6% | growth inhibition [3]: -0.9% | growth inhibition [4]: 30.6% | growth inhibition [5]: 0.25% | growth inhibition [6]: 12.1%

CC1(C)OS(=O)(=O)C=C1Br
growth inhibition [1]: 16.7% | growth inhibition [2]: -9.8% | growth inhibition [3]: -4.15% | growth inhibition [4]: -16% | growth inhibition [5]: -8.4% | growth inhibition [6]: -16.6%

CSc1ccc(NC(=O)Nc2cccc(C)c2C)cc1
growth inhibition [1]: 1.75% | growth inhibition [2]: 27.1% | growth inhibition [3]: 27.8% | growth inhibition [4]: -7.2% | growth inhibition [5]: 27.6% | growth inhibition [6]: 15.3%

O=c1[nH]c2cc(Cl)ccc2nc1/C=C(\O)c1ccccc1O
growth inhibition [1]: 3.35% | growth inhibition [2]: -13.3% | growth inhibition [3]: -11.2% | growth inhibition [4]: -8.4% | growth inhibition [5]: -28.3% | growth inhibition [6]: -0.8%

CCC1(CN(C)C)CC/C(=C\c2ccc(OC)c(OC)c2)C1=O (stereo unspecified)
growth inhibition [1]: 13.2% | growth inhibition [2]: 0% | growth inhibition [3]: -1.25% | growth inhibition [4]: 15.9% | growth inhibition [5]: 7.8% | growth inhibition [6]: 25.2%

CN(C)NC(=O)/C=C\C(=O)O
growth inhibition [1]: -12.6% | growth inhibition [2]: -17.4% | growth inhibition [3]: -9.8% | growth inhibition [4]: -6.9% | growth inhibition [5]: -7.45% | growth inhibition [6]: -3.2%

CCCCCCCCCCCCCCCCCC(=O)NCCCNCCCNC(=O)CCCCCCCCCCCCCCCCC
growth inhibition [1]: -10.9% | growth inhibition [2]: -21.4% | growth inhibition [3]: -12.2% | growth inhibition [4]: 7.55% | growth inhibition [5]: -17.5% | growth inhibition [6]: -13.6%

CCC1(CC)C(=O)N=C(c2ccccc2)N1C
growth inhibition [1]: -5.55% | growth inhibition [2]: -5.75% | growth inhibition [3]: 8.15% | growth inhibition [4]: -16% | growth inhibition [5]: -2.3% | growth inhibition [6]: -10.7%

Cc1ncc(CO)c(CN)c1O
growth inhibition [1]: -0.55% | growth inhibition [2]: -21.4% | growth inhibition [3]: -38% | growth inhibition [4]: -23.4% | growth inhibition [5]: -28.4% | growth inhibition [6]: -1.75%

CCCC(SCC(=O)O)SCC(=O)O
growth inhibition [1]: 14.4% | growth inhibition [2]: -6.05% | growth inhibition [3]: -6.85% | growth inhibition [4]: -41.8% | growth inhibition [5]: -4.75% | growth inhibition [6]: -17%

O=C1CSC(c2c(F)cccc2Cl)N1c1nncs1 (stereo unspecified)
growth inhibition [1]: 9.4% | growth inhibition [2]: -2% | growth inhibition [3]: 31.4% | growth inhibition [4]: 13% | growth inhibition [5]: 29.6% | growth inhibition [6]: 10%

COc1ccc(N2C(=O)[C@@H](N=[N+]=[N-])[C@@H]2[C@H]2COC(C)(C)O2)cc1
growth inhibition [1]: 1.95% | growth inhibition [2]: -14.3% | growth inhibition [3]: 1.3% | growth inhibition [4]: 5% | growth inhibition [5]: 3.35% | growth inhibition [6]: 9%

CN1C(=O)c2ccccc2C(O)(c2ccccc2)C1(O)c1ccccc1 (stereo unspecified)
growth inhibition [1]: -6.3% | growth inhibition [2]: -20.9% | growth inhibition [3]: -26.7% | growth inhibition [4]: 12.2% | growth inhibition [5]: -12.2% | growth inhibition [6]: -38.9%

Cc1ccc(NC(=O)OCCOc2c(C(C)C)cccc2C(C)C)c([N+](=O)[O-])c1
growth inhibition [1]: -0.8% | growth inhibition [2]: -3.3% | growth inhibition [3]: 8.55% | growth inhibition [4]: -41.9% | growth inhibition [5]: -7.7% | growth inhibition [6]: 18.4%

CCCC(=O)NC(NC1CCCCC1)(C(=O)OCC)C(F)(F)F (stereo unspecified)
growth inhibition [1]: -17.3% | growth inhibition [2]: -0.15% | growth inhibition [3]: -15.6% | growth inhibition [4]: 18.4% | growth inhibition [5]: -7.25% | growth inhibition [6]: -45.1%

Cc1ccc(NC(=O)Oc2ccc(C#N)cc2)cc1Cl
growth inhibition [1]: 9.45% | growth inhibition [2]: 5.85% | growth inhibition [3]: 21.1% | growth inhibition [4]: 17.8% | growth inhibition [5]: 29.8% | growth inhibition [6]: 27.1%

COCCOCOC(C)(C)[C@H](CCO)O[Si](c1ccccc1)(c1ccccc1)C(C)(C)C
growth inhibition [1]: 91.9% (active) | growth inhibition [2]: 96.5% (active) | growth inhibition [3]: 37.6% | growth inhibition [4]: 91.6% (active) | growth inhibition [5]: 91.4% (active) | growth inhibition [6]: 95.8% (active)

Nc1[nH]c(=S)nc2snnc12
growth inhibition [1]: 3% | growth inhibition [2]: -6.6% | growth inhibition [3]: 9.4% | growth inhibition [4]: 11.2% | growth inhibition [5]: 3.1% | growth inhibition [6]: 14.8%

CC(NC(=O)N(C)C)NC(=O)N(C)C
growth inhibition [1]: -17.9% | growth inhibition [2]: -22.3% | growth inhibition [3]: -5.15% | growth inhibition [4]: -5.85% | growth inhibition [5]: -0.9% | growth inhibition [6]: -4.95%

CC(=O)NC(CSCC(=O)c1ccccc1)C(=O)O (stereo unspecified)
growth inhibition [1]: -12.6% | growth inhibition [2]: -8% | growth inhibition [3]: -10.3% | growth inhibition [4]: -6.05% | growth inhibition [5]: -18.8% | growth inhibition [6]: -3.5%

C=C1C(=O)OC2CCC3OC(C)(C)OC3C12 (stereo unspecified)
growth inhibition [1]: 6.2% | growth inhibition [2]: 17.5% | growth inhibition [3]: 15.4% | growth inhibition [4]: -16.9% | growth inhibition [5]: 31.9% | growth inhibition [6]: 10.6%

Nc1ccccc1SC1CC(=O)N(c2ccc(Br)cc2)C1=O (stereo unspecified)
growth inhibition [1]: 13.2% | growth inhibition [2]: 3.4% | growth inhibition [3]: 2.75% | growth inhibition [4]: 10.8% | growth inhibition [5]: 26.6% | growth inhibition [6]: 12.3%

C1=CC(=NN=P(c2ccccc2)(c2ccccc2)c2ccccc2)C=C1
growth inhibition [1]: 21.7% | growth inhibition [2]: 7.9% | growth inhibition [3]: 20.3% | growth inhibition [4]: 19.9% | growth inhibition [5]: 18.7% | growth inhibition [6]: 13.5%

COC(=O)C(C)(C)NC(=O)C(C)(C)NC(=O)C(CC(=O)OC(C)(C)C)NC(=O)OC(C)(C)C (stereo unspecified) (Boc-[ξD](OtBu)-[Aib]-[Aib]-OMe)
growth inhibition [1]: -29.3% | growth inhibition [2]: -16.1% | growth inhibition [3]: -21.1% | growth inhibition [4]: -7.4% | growth inhibition [5]: -18.4% | growth inhibition [6]: -28.7%

CCCCOC(=O)CNC(=O)c1ccc(C)c(OCc2ccccc2)c1[N+](=O)[O-]
growth inhibition [1]: 0.5% | growth inhibition [2]: -6.1% | growth inhibition [3]: 6.1% | growth inhibition [4]: -19.6% | growth inhibition [5]: 20.9% | growth inhibition [6]: -17.6%

O=c1cc(-c2ccccc2)c2ccccc2[nH]1
growth inhibition [1]: 2.15% | growth inhibition [2]: -6.8% | growth inhibition [3]: -12.5% | growth inhibition [4]: 15.9% | growth inhibition [5]: -27.1% | growth inhibition [6]: -1%

CCCCN(CCCC)c1ccc(S(=O)(=O)c2ccc(N(CCCC)CCCC)cc2)cc1
growth inhibition [1]: 19.1% | growth inhibition [2]: 4.95% | growth inhibition [3]: 9.4% | growth inhibition [4]: 30.4% | growth inhibition [5]: -2.35% | growth inhibition [6]: 18.6%

NNC(=O)CC(O)C(=O)NN (stereo unspecified)
growth inhibition [1]: -4.7% | growth inhibition [2]: -0.8% | growth inhibition [3]: -1.85% | growth inhibition [4]: 11.4% | growth inhibition [5]: -1.75% | growth inhibition [6]: 4.75%

O=C1CC(c2ccccc2)C(c2ccccc2)C1C(=O)OC1CCCCC1 (stereo unspecified)
growth inhibition [1]: 0.5% | growth inhibition [2]: 2.85% | growth inhibition [3]: 0.65% | growth inhibition [4]: -62.5% | growth inhibition [5]: 0.55% | growth inhibition [6]: -15.4%

CN(C)c1ccc(/C=C2\CCc3ccccc3C2=O)cc1Br
growth inhibition [1]: 5.6% | growth inhibition [2]: -12.1% | growth inhibition [3]: -13.9% | growth inhibition [4]: -9.05% | growth inhibition [5]: 3.95% | growth inhibition [6]: -26.6%

CN(C)c1nc(Oc2nc(N(C)C)nc(N(C)C)n2)nc(N(C)C)n1
growth inhibition [1]: -21.8% | growth inhibition [2]: -26.6% | growth inhibition [3]: -30.9% | growth inhibition [4]: -8.5% | growth inhibition [5]: -21.4% | growth inhibition [6]: -31.9%

CN1CCC(O)(C#N)CC1
growth inhibition [1]: -5.55% | growth inhibition [2]: 2% | growth inhibition [3]: -13.6% | growth inhibition [4]: -42.6% | growth inhibition [5]: 10.1% | growth inhibition [6]: -2.85%

CCCCCCCCCCCCCCCCCCCCCCC
growth inhibition [1]: -30.4% | growth inhibition [2]: -15.1% | growth inhibition [3]: -21.9% | growth inhibition [4]: 4.8% | growth inhibition [5]: -17.2% | growth inhibition [6]: -18.4%
